PubChem BioAssay AID1117361 (Southern Research Institute, 2015)
The whole screen tested about 3,600 compounds, of which about 900 (25%) were called active. The rule behind the calls is not given here. A selection follows. Results with a measured potency or affinity are listed apart.

biological target: Protein Tat (Human immunodeficiency virus type 1 group M subtype B (isolate HXB2)) (UniProt P04608); experiment: inhibitors of Tat binding to TAR RNA, dose response, counter-screen for Vif-APOBEC3G degradation inhibitor project, biochemical, fluorescence polarization, FAM-labeled TAR RNA (AID 1117361); conditions: outcome: dose series up to 100 µM unless noted; series mostly up to 100 µM; inhibition: at the top concentration

| Structure (SMILES) | outcome | inhibition |
| --- | --- | --- |
| Cc1ccc(OCCC(=O)OCC(=O)c2ccc3c(c2)NC(=O)CO3)cc1 | inactive | – |
| CCC(C)[C@@H](C(=O)Nc1ccc2c(c1)OCO2)N1Cc2ccccc2C1=O (stereo not given in full) | – | 2.7% (inactive) |
| Cc1ccc(S(=O)(=O)CCC(=O)Nc2ccc3c(c2)OCO3)cc1 | – | 6.76% (inactive) |
| CCc1ccc(NC(=O)COC(=O)CCc2nc3cc(S(=O)(=O)N(CC)CC)ccc3n2C)cc1 | inactive | – |
| Cc1ccc(S(=O)(=O)NCCC(=O)N2CCN(C/C=C/c3ccccc3)CC2)cc1 | inactive | – |
| CCCc1cc(=O)[nH]c(SCC(=O)c2c(C)[nH]c3ccccc23)n1 | inactive | – |
| O=C(CSc1nc2ccccc2c(=O)n1NC(=O)c1ccccc1)c1ccccc1 | – | 1.36% (inactive) |
| COc1ccc(CC(NC(C)=O)C(=O)NC2CCN(S(=O)(=O)c3cccc4ccccc34)CC2)cc1OC (stereo not given) | – | 3.38% (inactive) |
| COc1c(F)c(F)c(C(=O)Nc2ccc3oc(-c4ccncc4)nc3c2)c(F)c1F | – | 7.43% (inactive) |
| CCOC(=O)C1=C(C)NC2=C(C(=O)CC(C)(C)C2)C1c1ccsc1 (stereo not given) | inactive | – |
| CCN(CC)c1ccc(C2NC(=O)NC(C)=C2C(=O)Nc2ccccc2)cc1 (stereo not given) | – | 15.7% (inactive) |
| CCn1c(=O)c(C(=O)NCc2ccccn2)c(O)c2ccccc21 | – | 0.68% (inactive) |
| CCOC(=O)c1c(O)c2ccccc2n(-c2ccccc2)c1=O | – | 11.5% (inactive) |
| O=C(CSc1nccn1Cc1ccccc1)Nc1nccs1 | – | 14.2% (inactive) |
| CC(C)(C)OC(=O)NC(CCNC=C1C(=O)OC(C)(C)OC1=O)C(=O)O (stereo not given) | inactive | – |
| O=C(Cc1ccc2c(c1)OCCO2)N1CCN(S(=O)(=O)c2cccs2)CC1 | inactive | – |
| CC(=O)Nc1nnc(C)s1 | inactive | – |
| COc1ccc(CNc2nc3ccccc3n2C)c(O)c1 | inactive | – |
| COc1ccc(-c2nnc(-c3ccc(N)cc3)o2)cc1 | – | 4.34% (inactive) |
| O=C(NCCc1ccncc1)Nc1ccccc1Cl | inactive | – |
| O=C(CCCNS(=O)(=O)c1cccc2nsnc12)NCc1ccccc1 | – | 2.73% (inactive) |
| Cc1onc(-c2ccccc2)c1C(=O)NCc1cccs1 | – | 5.46% (inactive) |
| O=C(NCc1ccco1)c1cc(-c2cccc(Cl)c2)on1 | – | 15% (inactive) |
| Cc1cc2oc(=O)cc(C)c2c(=O)o1 | – | 23.9% (inactive) |

| Structure (SMILES) | outcome | inhibition |
| --- | --- | --- |
| CS(=O)(=O)N1CCc2cc(C(=O)OCC(=O)c3ccccc3)ccc21 | – | 6.76% (inactive) |
| CCOC(=O)c1c(NC(=O)Cn2cc([N+](=O)[O-])cn2)sc2c1CCC2 | – | 4.05% (inactive) |
| CCOC(=O)c1c(NC(C)=O)sc2c1CCCNC2=O | – | 2.7% (inactive) |
| COc1ccc(C)cc1NC(=O)C1CC(=O)OC12CCCCC2 (stereo not given) | – | 5.41% (inactive) |
| Nc1c(S(=O)(=O)c2ccccc2)c2nc3ccccc3nc2n1/N=C/c1ccco1 | inactive | – |
| Cc1cccc(S(=O)(=O)c2c(N)n(/N=C/c3ccco3)c3nc4ccccc4nc23)c1 | – | 7.43% (inactive) |
| CC(=O)N1c2c(cc(Br)cc2S(=O)(=O)N2CCOCC2)CC1C (stereo not given) | – | 8.11% (inactive) |
| COc1ccc2cc(C(c3nnnn3C3CCCC3)N3CCc4ccccc4C3)c(=O)[nH]c2c1 (stereo not given) | – | 26.4% (inactive) |
| CCC(C)(C)n1nnnc1C(c1cc2cc(C)ccc2[nH]c1=O)N1CCCc2ccccc21 (stereo not given) | – | 3.48% [at 50 µM] (inactive) |
| COC(=O)c1ccc(S(=O)(=O)N2CCN(CCO)CC2)n1C | inactive | – |
| O=C1c2c(O)ccc(O)c2C(=O)c2c(NCCNCCO)ccc(NCCNCCO)c21 | – | 3.01% (inactive) |
| COC(=O)COc1ccc2c(c1C)O/C(=C\c1ccco1)C2=O | – | 1% (inactive) |
| O=C(O)COc1ccc(NC(=O)c2ccco2)cc1 | – | 15% (inactive) |
| COc1ccc(NC(=O)c2ccc(-n3cccn3)nc2)cc1 | inactive | – |
| COc1ccccc1C1CC(=O)Nc2c1c(=O)n(C)c(=O)n2C (stereo not given) | – | 6.76% (inactive) |
| O=C(Nc1nnc(C2CC2)s1)c1ccc(S(=O)(=O)c2ccccc2)cc1 | – | 7.68% (inactive) |
| CC(=O)Nc1nnc(-c2c(-c3c(Cl)cccc3Cl)noc2C)o1 | inactive | – |
| CC12CCC(C(=O)NCCN3CCCCC3)(CC1=O)C2(C)C (stereo not given) | inactive | – |
| CC(C)C(C)NC(=O)COc1ccc(S(=O)(=O)N2CCOCC2)cc1Cl (stereo not given) | inactive | – |
| Clc1cccc(Cl)c1Cn1nnc(-c2cccs2)n1 | inactive | – |
| COc1ccc(N(C(=O)COc2ccccc2OC)S(=O)(=O)c2ccc(C)cc2)cc1 | – | 2.73% (inactive) |
| O=C(CSc1nnnn1-c1ccccc1)Nc1nsc(-c2ccccc2)n1 | – | 3.38% (inactive) |
| NC(=O)c1ccc(-n2nnnc2SCC(=O)Nc2ccccc2-c2ccccc2)cc1 | – | 5.41% (inactive) |
| Cc1cc2cc(C=O)c(Cl)nc2cc1C | inactive | – |

| Structure (SMILES) | outcome | inhibition |
| --- | --- | --- |
| Cc1ccccc1OCC(=O)NCC1CCCO1 (stereo not given) | – | 4.05% (inactive) |
| CCOc1cccc(SCc2noc(C(=O)NCC3CCCO3)c2C(=O)O)c1 (stereo not given) | – | 9.46% (inactive) |
| Cc1cc2ncn(C(=O)N3CCOCC3)c2cc1C | – | 4.05% (inactive) |
| O=C(CN1C(=O)NC2(CCCC2)C1=O)Nc1nc(-c2ccc(F)cc2)cs1 | – | 2.05% (inactive) |
| CCOc1ccc(N2C(=O)c3ccccc3C2O)cc1 (stereo not given) | inactive | – |
| COc1ccc(CN2C(=O)c3ccccc3C2C(=O)NCc2cccnc2)c(OC)c1 (stereo not given) | inactive | – |
| C/C(=N\NC(=O)c1ccc(NS(=O)(=O)c2cccs2)cc1)c1ccccc1 | – | 1.65% (inactive) |
| Cc1ccc(CN2C(=O)CCC2C(=O)N2CCN(c3ccc(F)cc3)CC2)cc1 (stereo not given) | – | 2.73% (inactive) |
| CC(=O)n1c(Cl)c(NC(=O)CCl)c2ccccc21 | – | 3.38% (inactive) |
| CC(NC(=O)C(NS(=O)(=O)c1cccs1)C(C)C)c1ccc(S(N)(=O)=O)cc1 (stereo not given) | inactive | – |
| Cc1cc(C)cc(NCCC#N)c1 | inactive | – |
| CCOC(=O)CC1Sc2ccccc2NC1=O (stereo not given) | inactive | – |
| Cc1cc(C)n(Cc2ccc(NC(=O)c3nn(C)cc3[N+](=O)[O-])cc2)n1 | inactive | – |
| Cc1ccc2[nH]c(=O)c(CN(Cc3cccnc3)C(=O)c3ccncc3)cc2c1 | inactive | – |
| COC(=O)Nc1sc2nc(C)cc(C)c2c1-n1cccc1 | – | 8.78% (inactive) |
| O=C(COc1ccc([N+](=O)[O-])cc1)NC(C(=O)O)C(O)c1cccc([N+](=O)[O-])c1 (stereo not given) | – | 12.4% (inactive) |
| CCn1c(COc2ccc(=O)n(-c3ccccc3)n2)nnc1SCc1ccc(C)cc1 | inactive | – |
| CCc1ccc(NC(=O)C(C)Oc2nnc(-c3cccs3)c(-c3cccs3)n2)cc1 (stereo not given) | – | 2.7% (inactive) |
| Cc1ccccc1SCc1noc(C(=O)NC(C)C)c1C(=O)O | – | 6.08% (inactive) |
| CN(Cc1cccs1)C(=O)Cn1cnc2ccccc2c1=O | inactive | – |
| COc1ccc([N+](=O)[O-])cc1CSc1nnc(NC(C)=O)s1 | – | 9.9% (inactive) |
| COCCSc1nnc(NC(=O)Cc2ccccc2OC)s1 | – | 8.11% (inactive) |
